Compound activity (PubChem)
An excerpt weighted towards active compounds, which were near 7.5% of everything screened.
HCMV inh – qHTS Assay for inhibitors of the human cytomegalovirus (HCMV); HFF cells, HCMV-luciferase reporter, 72 h; stronger effect = lower value; activity change, negative = inhibition, % at 57.5 µM; actives 4.5% (n = 410,000); AID 1259415, 2018; in the data active means activity change below about -60%; inconclusive means no clear call, values can overlap the other calls; inactive means above about -39%
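Screen run at 2 compound doses on HFFs infected with reporter HCMV, MOI 1 PFU/cell. Luciferase activity from cell lysates at 72 h post infection gave inhibition relative to buffer-only and Salinomycin wells.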
VACV Venus inh – qHTS for Stage-Specific Inhibitors of Vaccinia Orthopoxvirus: Venus Reporter Primary qHTS; Vaccinia virus Venus reporter expression, fluorescence; actives 0.46% (n = 330,000); Potency, µM (doses to about 36.5 µM), for inactives: top-dose activity change, negative = inhibition, usual class: inhibitors; calls by dose curve; tested in A549 cells; further: potency means the concentration at half of the fitted maximal effect; nearly all actives have a fitted effect of over 30% in size
FMDV inh – High Throughput Screening for Foot and Mouth Disease Virus Antivirals; FMDV antiviral cell-based qHTS; Potency, µM (top dose mostly 57.9 µM), for inactives: at the highest dose activity change, negative = inhibition, usual class: inhibitors; actives 1.2% (n = 410,000); AID 1159524, 2015; calls by dose curve; tested in HEK293T cells; further: read-out not given here; potency means the concentration at half of the fitted maximal effect; nearly all actives have a fitted effect of over 45% in size
HCV inh – qHTS Assay for Inhibitors of Hepatitis C Virus (HCV); Huh7.5.1 HCVcc-Cre infection, luciferase reporter, 44 h; Potency, µM (highest dose often 41.8 µM), for inactives: top-dose activity change, negative = inhibition, usual class: inhibitors; actives 3.4% (n = 340,000); further: potency means the concentration at half of the fitted maximal effect
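Antiviral activity was scored by luciferase reporter output from cells infected with HCVcc-Cre (~0.5 moi) in presence of compound, 44 h infection period, cells seeded 1,000/well 4 h prior.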
Giardia FBPA inh – qHTS Assay for Inhibitors of Fructose-1,6-bisphosphate Aldolase from Giardia Lamblia; A8B2U2; purified Giardia FBPA; Potency, µM (highest dose often 59.6 µM), without a hit: top-dose activity, negative = inhibition, most hits filed as inhibitors; actives 0.71% (n = 290,000); AID 2451, 2010; further: potency means the concentration at half of the fitted maximal effect; nearly all actives have a fitted effect of over 55% in size
Target sequence (A8B2U2 whole entry, looked up): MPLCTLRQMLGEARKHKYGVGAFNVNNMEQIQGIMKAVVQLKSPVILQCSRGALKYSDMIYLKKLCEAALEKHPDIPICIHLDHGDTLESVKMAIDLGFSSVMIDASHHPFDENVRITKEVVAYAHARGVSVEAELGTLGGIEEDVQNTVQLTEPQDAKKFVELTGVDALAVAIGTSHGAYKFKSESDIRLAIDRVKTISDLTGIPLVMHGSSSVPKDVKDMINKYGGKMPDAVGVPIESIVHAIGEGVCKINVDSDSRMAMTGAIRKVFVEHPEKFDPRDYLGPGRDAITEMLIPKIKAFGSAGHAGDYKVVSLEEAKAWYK
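Giardia FBPA (40 nM reagent) was preincubated 10 min at RT with compound (up to 57.5 uM final), then substrate plus GAPDH/TPI/NAD/arsenate coupling system with diaphorase/resazurin was added; resorufin fluorescence (525/598 nm) was read after 20 min.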
Vaccinia mCherry – qHTS for Stage-Specific Inhibitors of Vaccinia Orthopoxvirus: mCherry Reporter Primary qHTS | Vaccinia virus mCherry reporter infection, fluorescence | Potency, µM (top dose mostly 36.5 µM), without a hit: at the top dose activity change, negative = inhibition, usual class: inhibitors | actives 0.63% (n = 310,000) | AID 720579, 2013; calls by dose curve; tested in A549 cells; further: potency means the concentration at half of the fitted maximal effect; nearly all actives have a fitted effect of over 35% in size
* hit, by the source's call; i = inactive; ? = inconclusive; . = not tested or not shown; ! = not active in a repeat; [ ] = another dose, or the depositor's remark. Unless noted, the call rests on the fitted dose curve; in most records, active means well fitted curve in the direction sought with a large enough effect; inconclusive means small, poorly fitted or top-dose-only effect, or another doubt; inactive means no such curve, though single readings can be large; an effect the other way counts as inactive or inconclusive. On the % scale 0 is the no-effect control and ±100 the full control effect.

SMILES	HCMV inh	VACV Venus inh	FMDV inh	HCV inh	Giardia FBPA inh	Vaccinia mCherry
COc1ccc(/C=N/NC(=O)c2ccoc2C)cc1COc1c(C)cccc1C	-97*	?	10µM*	?	-5%	13µM*
COc1ccc(CCN2C(=O)CC(Cc3ccc(C)cc3)C2=O)cc1OC (stereo not given)	-64*	6%	-13%	-1%	4%	-1%
O=C(Nc1ccc2c(c1)OCCO2)C1c2ccccc2OCC(=O)N1CCc1ccccc1 (stereo not given)	5	-7%	2%	.	.	8%
COc1cc(OC)cc(C(=O)Nc2cccc3cccnc23)c1	-4	1%	10%	-15%	10%	-3%
CCc1cc(=O)[nH]c(-n2[nH]c(-c3ccccc3)cc2=O)n1	-29	-5%	9%	-1%	-5%	-10%
CC(C)NC(=O)C1(C)CCN1C(=O)c1ccc2c(c1)OCO2 (stereo not given)	-20	-3%	-16%	.	.	29%
O=C(O)CSc1nc2ccccc2o1	27	.	16%	17%	13%	.
Cc1ccc(S(=O)(=O)N(C)c2ccc(C(=O)N3CCN(Cc4ccc5c(c4)OCO5)CC3)cc2)cc1	-95*	.	16µM*	4.5µM*	0%	.
CCc1nc(N=C(N)N)nc2ccccc12	-82*	.	.	.	2%	.
CSc1ccc(S(=O)(=O)Nc2ccc3c4c(cccc24)CC3)cc1	-82*	.	-8%	?	-5%	.
Cc1cc(C)c(S(=O)(=O)Nc2ccc[nH]c2=O)c(C)c1	-5	-14%	-17%	-7%	5.6µM*	.
COC(=O)c1c(C)oc(C)c1S(=O)(=O)NCc1cccs1	-60*	.	78%	9%	-10%	.
Cc1cc(C)c(CN2CCN(C(=O)Cn3cnc4c(NCc5ccccc5)ncnc43)CC2)c(C)c1	-31	?	8.9µM*	?	.	?
CC1=C(C(=O)Nc2ccccc2)C(c2cccn2C)n2ncnc2N1 (stereo not given)	21	2%	?	.	.	1%
COc1cc(CNC(=O)CCCC/C=C/C(C)C)ccc1O	-8	?	45µM*!	1%	-1%	-2%
COc1ccc(/C=N/NC(=O)c2nc(-c3ccccc3)cc(-c3ccccc3)n2)cc1	?	-26%	-8%	10µM*	7%	.
COc1ccc(OCC(=O)N2CCN(c3nnc(-c4ccccc4)c4ccccc34)CC2)cc1	15	.	?	18µM*	7%	.
O=C(NNc1ccc([N+](=O)[O-])cc1[N+](=O)[O-])c1ccco1	.	-23%	20µM*	-15%	-18%	?
COc1ccc(NC(=O)c2cc([N+](=O)[O-])ccc2N2CCCCC2)cc1OC	-18	-10%	-24%	25µM*	.	i
CC(C)n1c(SCC(=O)Nc2ccccc2N2CCOCC2)nc2c1c(=O)n(C)c(=O)n2C	18	-11%	-24%	?	2%	-1%
COc1ccccc1NC(=O)Cn1c(=O)n(Cc2ccccc2)c(=O)c2c1c1cc(C)ccc1n2C	25	-13%	-3%	.	.	-18%
Cc1cc(CNC(=O)[C@H]2C[C@@H]2[C@H](NP(=O)(c2ccccc2)c2ccccc2)c2ccccc2)nn1C	-91*	-3%	0%	6%[8.37 µM]	0%	i
Cc1cc(C)c2c(=O)cc(C(=O)NCCc3ccc(S(N)(=O)=O)cc3)oc2c1	12	-1%	-27%	.	.	6%
CN[C@H]1[C@@H](O)[C@@H](NC)[C@@H]2O[C@@]3(O)C(=O)C[C@@H](C)O[C@H]3O[C@H]2[C@H]1O	.	.	.	.	3%[21.7 µM]	.
O=C(COC(=O)CNC(=O)c1ccccc1F)NC12CC3CC(CC(C3)C1)C2	0	.	-15%	11%	.	.
SMILES	HCMV inh	VACV Venus inh	FMDV inh	HCV inh	Giardia FBPA inh	Vaccinia mCherry
COc1ccc2nc(N/C(N)=N/C(=S)Nc3ccc(C)c(C)c3)nc(C)c2c1	.	.	.	4µM*	10%	.
CC1C/C(=C\c2cccnc2)C(=O)/C(=C/c2cccnc2)C1 (stereo not given)	-101*	8.9µM*	3.5µM*	?	-1%	?
Cc1cc2c(Nc3ccc(C(=O)O)cc3)ncnc2s1	28	.	1%	15%	-7%	.
COc1ccc(N2CC(O)=C(c3n(C)c4ccccc4[n+]3C)C2=N)cc1	-81*	-9%	-5%	-16%	-3%	-18%
O=C(CCl)NCCCN(C(=O)C(Cl)Cl)c1ccc([N+](=O)[O-])cc1	-103*	.	-29%	?	3%	.
CCN(CC)c1ccc(/C=N/N(c2ccccc2)c2ccccc2)c(O)c1	-20	14%	?	-3%	-9%	-3%
Cc1ccc(-c2ccc(CN3C(CC(C)C)C(=O)N(Cc4cn(Cc5ccco5)nn4)CCS3(=O)=O)cc2)cc1 (stereo not given)	-7	-2%	-11%	.	.	-3%
O=C(Nc1ccncc1)c1cc(C2CCCCN2C(=O)CCc2ccccc2)on1 (stereo not given)	-17	-22%	?	.	.	?
Cc1[nH]c2ccccc2c1C(=O)CNc1nccs1	26	-2%	-3%	22µM*	?	i
COc1ccc2c(C)nc(Nc3nc(C)c(C)c(=O)[nH]3)nc2c1	-102*	.	51%	?	-6%	.
O=C(CSc1nc(C2CCCCC2)nc2ccccc12)N1CCCC1	-101*	-15%	-16%	-26%	4%	-18%
COc1ccc(C2/C=C\CN(C(=O)C3CCCC3)C(C)C(=O)N2Cc2ccc(F)cc2)cc1 (stereo not given)	.	.	.	.	-1%	.
COc1ccccc1N1CCN(C(=O)C(Sc2ccccc2)c2ccccc2)CC1 (stereo not given)	16	?	?	11µM*	9%	.
CCC(C)Sc1ccc([C@@H]2[C@@H]3C(=O)N(CC)C(=O)[C@@H]3[C@]3(C(=O)OC)CCCCN23)cc1OC (stereo not given in full)	14	-22%	-24%	11µM*	.	i
C=C1CCC[C@]2(C)C[C@H]3OC(=O)C(CN4CCOCC4)[C@H]3C[C@@H]12 (stereo not given in full)	?	.	-16%	4%	13%	.
COC(=O)c1ccc2c(=O)n(CCCCCC(=O)O)c(=S)[nH]c2c1	-63*	-9%	?	13%	-6%	-19%
c1cncc(-c2noc(-c3cccc4ccccc34)n2)c1	211	-5%	54%	?	-2%	-12%
COc1cccc(C(O)c2ncc(-c3cccc4ccccc34)[nH]2)c1 (stereo not given)	10	-6%	-8%	.	.	-11%
